# A selection: hits, their analogues and other compounds. The true share with any hit is near 18%.
# IL-1B inflam inh – inhibitors of inflammasome signaling (IL-1 beta secretion); THP-1 LPS/ATP IL-1B secretion, AlphaLISA, 16 h; hits give low values; activity change, % at 57.5 µM; 4.7% of 360,000 active; AID 743279; in the data active = activity change below about -50%; inconclusive = mostly about -30% to -49%; also: % is scaled to controls: 0 for no effect and ±100 for the full control effect
#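 Secreted IL-1B measured by AlphaLISA bead assay after 16 h compound exposure of THP-1 cells; compounds (final up to 57.5 uM) added 1 h before LPS (250 ng/mL) and ATP (1.25 mM) stimulation; lower signal means less secretion.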
# TDP1 cell noCPT – qHTS for Inhibitors of human tyrosyl-DNA phosphodiesterase 1 (TDP1): qHTS in cells in absence of CPT. Potency, µM (highest dose often 46.2 µM), for inactives: top-dose activity change, negative = growth inhibition, hits mostly inhibitors. DT40 Tdp1-/- hTDP1 cells, no CPT, ATP luminescence, 48 h. 15% of 420,000 active; also: potency is read from the fitted curve at half-maximal effect; % is scaled to controls: 0 for no effect and ±100 for the full control effect; nearly all actives have a fitted effect of over 55% in size
#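 Readout: luminescence from CellTiter-Glo after 30 min in the dark at RT. Cells: DT40 Tdp1-/- with stable hTDP1, 400/well. Exposure: compounds alone, ≥48 hr, 37 °C.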
# HepG2 tox – kills HepG2 cells in TGF-b inhibitor counter-screen; HepG2 CAGA-GFP viability, ATP luminescence, 18 h; Potency, µM (doses to about 46.1 µM), for the others: at the highest dose activity change, negative = cytotoxicity, actives largely listed as cytotoxic; 0.76% of 410,000 active; AID 588856; also: potency is read from the fitted curve at half-maximal effect
#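 HepG2 CAGA-GFP cells (1000/well, DMEM with 1% FBS) received compound, then TGF-beta at 500 pg/mL final, and were incubated 18 hours at 37 degrees C. Viability was read by CellTiter-Glo luminescence. Media-only wells were set as complete cell-killing and DMSO as no toxicity.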
# TGFb inhibitor – inhibitors of TGF-b signaling; HepG2 CAGA-GFP TGF-b/SMAD3 reporter, GFP fluorescence, 18 h; TGF-beta stimulated, 500 pg/mL final; Potency, µM (series often up to 46.1 µM), for the others: top-dose activity, negative = inhibition, usual class: inhibitors; 1.2% of 410,000 active; AID 588855; also: potency is read from the fitted curve at half-maximal effect; % is scaled to controls: 0 for no effect and ±100 for the full control effect; nearly all actives have a fitted effect of over 65% in size
#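 Per well, imaged GFP fluorescence of HEPG2 CAGA-GFP cells gives the signal; cells get compound, then TGF-beta (500 pg/mL final), 18 h at 37 degrees C; %Activity versus -TGF-beta and +DMSO controls.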
# TDP1 block – TDP1 (human) enzyme inhibition; Potency, µM (series often up to 130 µM), for inactives: top-dose activity change, negative = inhibition, most hits filed as inhibitors; Q9NUW8; recombinant TDP1, AlphaScreen DNA substrate cleavage; 0.28% of 350,000 active; also: potency is read from the fitted curve at half-maximal effect; % is scaled to controls: 0 for no effect and ±100 for the full control effect; nearly all actives have a fitted effect of over 40% in size
# Target sequence (Q9NUW8 whole entry, looked up): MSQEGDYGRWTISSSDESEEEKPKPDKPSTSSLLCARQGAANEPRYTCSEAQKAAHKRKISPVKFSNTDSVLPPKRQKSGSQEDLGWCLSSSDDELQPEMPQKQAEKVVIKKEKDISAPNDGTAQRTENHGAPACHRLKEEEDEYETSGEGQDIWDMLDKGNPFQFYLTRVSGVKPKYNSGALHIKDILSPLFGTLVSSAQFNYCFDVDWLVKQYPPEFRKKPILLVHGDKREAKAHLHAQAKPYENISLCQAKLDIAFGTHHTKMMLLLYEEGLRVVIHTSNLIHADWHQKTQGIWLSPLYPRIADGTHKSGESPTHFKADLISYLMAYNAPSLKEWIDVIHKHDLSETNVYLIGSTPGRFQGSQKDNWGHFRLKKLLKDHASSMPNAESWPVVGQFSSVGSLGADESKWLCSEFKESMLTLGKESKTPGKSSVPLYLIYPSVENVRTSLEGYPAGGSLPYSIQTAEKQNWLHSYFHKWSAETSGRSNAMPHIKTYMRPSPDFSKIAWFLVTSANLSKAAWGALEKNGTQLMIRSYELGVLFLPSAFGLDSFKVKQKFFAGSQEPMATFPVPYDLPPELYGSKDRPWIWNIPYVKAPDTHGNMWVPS
#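 Enzyme-compound mixtures sat 15 min at room temperature, followed by a 5 min reaction with 15 nM final substrate and 10 min with AlphaScreen beads. Recombinant human Tdp1 was used at 1 nM final.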
# DT40 TDP1 CPT – growth inhibition of DT40 Tdp1-/-;hTDP1 cells with camptothecin (screen for TDP1 inhibitors) | chicken DT40 Tdp1-/-;hTDP1 cells + 20 nM CPT, ATP luminescence, 48 h | 12% of 420,000 active | Potency, µM (doses to about 46.2 µM), for inactives: at the highest dose activity change, negative = growth inhibition, actives largely listed as inhibitors | AID 686979; also: potency is read from the fitted curve at half-maximal effect; % is scaled to controls: 0 for no effect and ±100 for the full control effect; nearly all actives have a fitted effect of over 55% in size
#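 Cell growth measured by CellTiter-Glo luminescence after a minimum 48 h, 37 C compound exposure with 20 nM CPT in Tdp1-knockout DT40 cells stably expressing hTDP1, seeded 400/well; qHTS titration format.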
# Active calls of the source: *; ? = inconclusive; / = no result given; ! = not active in a repeat; [ ] = dose if it differs, or a comment. Unless noted, calls follow the shape of the dose curve; as a rule, active = well fitted curve in the direction sought with a large enough effect; inconclusive = small, poorly fitted or top-dose-only effect, or another doubt; inactive = no such curve, though single readings can be large; an effect the other way counts as inactive or inconclusive.
SMILES,IL-1B inflam inh,TDP1 cell noCPT,HepG2 tox,TGFb inhibitor,TDP1 block,DT40 TDP1 CPT
C/C(=N\NC(=O)CCn1nnc2ccccc21)c1ccco1,7,-1%,10%,23%,5%,14%
N=c1n(CCN2CCOCC2)c2ccccc2n1CC(=O)c1ccc(Cl)c(Cl)c1,-7,18µM*,-55%,?,-7%,?
COc1cc(OC)c(NC2=C(c3ccc(C(F)(F)F)cc3)C(=O)c3ccccc32)cc1Cl,/,23µM*,-8%,?,2%[12.3 µM],?
O=S(=O)(Nc1cc(S(=O)(=O)N2CCOCC2)ccc1NCC1CCCO1)c1ccccc1F (centres undefined),12,10%,5%,-2%,2%,-5%
C=CCSc1nc2c(C(=O)OCC)nnn2c2ccccc12,2,9.2µM*,-16%,9%,/,?
COc1cc(OC)cc(C(=O)Nc2nc(CC(=O)NCc3ccc(F)cc3)cs2)c1,1,8.2µM*,-14%,-19%,1%,12µM*
COc1ccc(NC(=O)c2ccco2)cc1NC(=O)COc1ccc(Cl)cc1C,/,9.2µM*,-3%,-18%,0%,10µM*
COc1ccc(NC(=O)c2sc3nc4c(cc3c2N)CCCCCC4)cc1Cl,/,?,-3%,-5%,/,?
COc1c(C)cc(C(O)c2ncc(-c3ccccc3C(F)(F)F)[nH]2)cc1C (centres undefined),-12,?,-7%,-19%,/,?
COc1cc(C(=O)N2CCCN(c3nc4cc(C)ccc4cc3C#N)CC2)cc(OC)c1OC,36,?,-11%,-18%,0%,21µM*
Cc1cc(Cl)ccc1OCC(=O)NC1CCCC1,-85*,13µM*,2%,-6%,0%,12µM*
O=C(C[n+]1ccccc1)c1cccc([N+](=O)[O-])c1,/,-3%,10%,3%,/,-8%
CCCCNC(=O)O[C@@H]1C[C@H]2CCC(=O)N3CC[C@@H](C1)[C@@H]23,-6,-3%,3%,8%,/,?
O=C(Nc1cccc(N2C(=O)C3CCCCC3C2=O)c1)c1ccccc1 (centres undefined),18,0%,8%,3%,0%,-21%
CCOc1c(OC(C)=O)ccc(/C=C/c2ccc3cccc(OC(C)=O)c3n2)c1[N+](=O)[O-],-3,?,-74%,13µM*,12%,?
O=C(NCCN1CCOCC1)c1cc([N+](=O)[O-])cc([N+](=O)[O-])c1,22,6%,1%,9%,/,6%
Cc1ccc2[nH]c3c(N4CCOCC4)ncnc3c2c1,-20,?,-77%,-6%,-2%,?
CC1=NN(C(C#N)c2ccccc2C)C(C)(C)C1 (centres undefined),-11,-4%,2%,3%,-5%,-3%
CC(=O)Nc1ccc(-c2csc(NC(=O)Cc3cccc(F)c3)n2)cc1,?,23µM*,-3%,-28%,14%,?
CCN(CC)C(=O)Cn1c(=O)n(CCCCCC(=O)Nc2ccccc2)c(=O)c2sccc21,3,?,3.2µM*!,?,2%,?
COC(=O)/C=C1/SC(=NC(=O)c2ccc(F)cc2)NC1=O,/,?,-6%,8%,4%,-6%
Cc1c([N+](=O)[O-])cc(S(=O)(=O)Nc2ccncc2)cc1[N+](=O)[O-],5,1%,-2%,-2%,1%,-23%
COc1ccc(S(=O)(=O)Nc2cccc(-c3ccc(N4CCCCCC4)nn3)c2)cc1,/,?,-20%,-12%,2%,16µM*

# Source: PubChem BioAssay
